D2 PAM-1: HTS Assay for Positive Allosteric Modulators of the Human D2 Dopamine Receptor: Primary Screen for Potentiators; D(2) dopamine receptor (Homo sapiens), P14416; HEK293 T-REx D2, calcium flux, EC20 dopamine potentiation; potentiation, % at 10 µM; actives 0.34% (n = 340,000); AID 485347, 2010;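 active means potentiation over 3 SD above the plate norm, cut at about 30% in these data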; further: 0% is about no effect
Target sequence (P14416 whole entry, looked up): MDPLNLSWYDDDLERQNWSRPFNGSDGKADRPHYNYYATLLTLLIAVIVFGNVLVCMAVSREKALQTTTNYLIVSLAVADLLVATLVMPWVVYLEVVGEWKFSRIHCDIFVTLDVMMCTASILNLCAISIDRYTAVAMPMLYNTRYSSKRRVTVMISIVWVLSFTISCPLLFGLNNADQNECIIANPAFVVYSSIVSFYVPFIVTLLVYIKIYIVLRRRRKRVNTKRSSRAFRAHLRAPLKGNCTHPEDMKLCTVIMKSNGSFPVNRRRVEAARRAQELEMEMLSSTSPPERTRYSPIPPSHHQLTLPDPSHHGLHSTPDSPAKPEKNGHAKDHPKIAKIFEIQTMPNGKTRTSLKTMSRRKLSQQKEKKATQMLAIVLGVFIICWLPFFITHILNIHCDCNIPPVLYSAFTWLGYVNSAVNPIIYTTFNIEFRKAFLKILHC
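Cells plated with tetracycline inducer and held overnight at 30 C; calcium dye loaded 30–90 min at room temperature; baseline taken, compound added and read 180 s; EC20 dopamine then added and read 180 s.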
D2 ag-1: Beta-Arrestin HTS for Positive Allosteric Modulators of the Human D2 Dopamine Receptor: Agonists; D(2) dopamine receptor (Homo sapiens), P14416; DiscoveRx PathHunter D2 beta-arrestin, luminescence, 90 min; 100% = 57 uM dopamine signal; activation, % (test concentration not listed); actives 0.084% (n = 360,000); AID 624465, 2012; in the data active means activation above about 40%; inconclusive means between about 15% and that limit
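DiscoveRx PathHunter D2 beta-arrestin cells (2,100/well) attached overnight, then compound-stimulated 90 min at 37 C in HBSS/10 mM HEPES/0.1% Tween-20 buffer; beta-galactosidase complementation read by luminescence after 1 h at ambient temperature. Dopamine 57 uM final (EC100) as control.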
D2 PAM-2: Beta-Arrestin HTS for Positive Allosteric Modulators of the Human D2 Dopamine Receptor: Potentiators. DiscoveRx D2 beta-arrestin cells, luminescence, 90 min; 100% = 57 uM dopamine signal. potentiation, % (concentration not given with the values). actives 0.23% (n = 360,000). AID 624464, 2012; in the data active means potentiation above about 50%; inconclusive means mostly about 30% to 49%
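PathHunter D2 cells, attached overnight at 37 deg C, received compound in DMSO plus dopamine at EC20 (50 nM final) for 90 min at 37 deg C. Beta-arrestin recruitment was read as luminescence after 1 h with detection reagent at ambient temperature.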
D2 antagonist: HTS Assay for Allosteric Antagonists of the Human D2 Dopamine Receptor: Primary Screen for Antagonists; D(2) dopamine receptor (Homo sapiens), P14416; HEK293 TREx D2 cells, calcium flux, dopamine EC80; inhibition, % at 10 µM; actives 2% (n = 340,000); in the data active means inhibition above about 30%; inactive means below that, where a call was filed; further: 0% is about no effect
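Read-out: kinetic calcium fluorescence (1 cycle/s) in inducible HEK293 T-REx D2 cells after an EC80 dopamine addition that followed 180 s compound preincubation. Loss of the dopamine response indicates antagonism.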
D2 ag-2: HTS Assay for Allosteric Agonists of the Human D2 Dopamine Receptor: Primary Screen for Agonists; D(2) dopamine receptor (Homo sapiens), P14416; HEK293 T-REx D2 cells, calcium flux agonist mode; activation, % at 2 µM; actives 0.53% (n = 340,000);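 active means activation over 3 SD above normal in the single-dose calcium agonist read, cut at about 30% in these data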; further: 0% is about no effect
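Agonism is scored from calcium flux in a force-coupled, inducible HEK293 cell line expressing D2, read kinetically for 180 s after compound addition against dopamine controls.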
D3 ag: qHTS of D3 Dopamine Receptor Agonist: D3 Dopamine Receptor B-arrestin Agonist Confirmatory Assay; shares compounds with D2 ag-2; DiscoveRx D3 beta-arrestin cells, luminescence, 90 min; Potency, µM (titrated, usually from 76.9 µM), inactives show top-dose activation, usual class: activators; actives 4% (n = 2,300); AID 720506, 2013;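 further: potency means the concentration at half of the fitted maximal effect; 100% = dopamine control response; nearly all actives have a fitted effect of over 70% in size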
D2 ag-3: qHTS of D3 Dopamine Receptor Agonist: D2 Dopamine Receptor B-arrestin Agonist Counterscreen. actives 5.9% (n = 2,300). Potency, µM (series often up to 76.9 µM), for the others: top-dose activation, hits mostly activators. DiscoveRx PathHunter D2 beta-arrestin, luminescence, 90 min; response scale: percent relative to full dopamine signal. AID 720507, 2013. shares compounds with D2 ag-2; further: potency means the concentration at half of the fitted maximal effect; % of control where 0% means no effect; nearly all actives have a fitted effect of over 70% in size
* = called active by the depositor; ? = inconclusive; nt = no result shown. In the library only some 2.4% were active in any assay of this set; here they are far more common. Unless noted, the call rests on the fitted dose curve; in most records, active means well fitted activation curve with a large enough effect; inconclusive means small, poorly fitted or top-dose-only effect; inactive means flat fitted curve, though single readings scatter.

SMILES	D2 PAM-1	D2 ag-1	D2 PAM-2	D2 antagonist	D2 ag-2	D3 ag	D2 ag-3
Brc1cccc(CN2CCN(c3ncccn3)CC2)c1	-17	73*	?	85*	73*	26%	11µM*
CNC[C@H](O)c1cccc(O)c1	-28	2	5	91*	77*	-1%	?
COc1ccc(OC)c(/C=N/NC(=O)CCc2n[nH]c(=O)[nH]c2=O)c1	-2	0	-7	0	-1	nt	nt
CCS(=O)(=O)N1CCN(C(C)CCc2ccccc2)CC1 (stereo not drawn)	-21	13	3	28	61*	?	?
COc1cc(/C=C/CN2CCC(Oc3ccc(C(=O)N4CCCC4)cc3)CC2)ccc1O	-10	-2	-22	3	0	nt	nt
Nc1nonc1-n1nnc(C(=O)N/N=C/c2ccc(F)cc2)c1-c1ccc2c(c1)OCO2	nt	-5	-3	nt	nt	3%	-3%
O=C(c1ccc2c(c1)OCCO2)C1CCN(C(=O)Nc2ccc(F)cc2)CC1	1	2	0	-8	0	nt	nt
CC1(C(=O)NCc2ccc3c(c2)OCO3)CCN1Cc1csc2ccccc12 (stereo not drawn)	nt	-9	-15	nt	nt	nt	nt
CCN1/C(=C/C=C/c2sc3ccccc3[n+]2CC)Sc2ccccc21	nt	-7	-23	nt	nt	nt	nt
O=C(Cn1cnc2ccccc2c1=O)N1CCN(Cc2ccc3c(c2)OCO3)CC1	-13	?	-4	55*	50*	16%	?
COc1cc(CNCCCN2CCOCC2)ccc1OCC(=O)NC(C)(C)C	2	-2	-3	1	9	nt	nt
CN(C)c1ccc(/C=N/N2CCN(c3ccccn3)CC2)cc1	-23	?	21	16	45*	8%	13%
Cc1sc2ncn(CC(=O)Nc3ccc(F)cc3F)c(=O)c2c1S(=O)(=O)N1CCC(C)CC1	-6	nt	nt	nt	0	nt	nt
COc1cccc(OC)c1OCC(O)CN1CCN(c2ccccc2F)CC1 (stereo not drawn)	-22	?	-9	86*	78*	?	?
O=C(O)CNC(=O)c1ccc(NC(=O)/C(=C/c2cccc([N+](=O)[O-])c2)NC(=O)c2ccco2)cc1	-23	-5	-5	16	47*	-4%	-5%
CC(=O)CCc1ccc(OCC(O)CNCCOc2ccc(C)cc2)cc1 (stereo not drawn)	-26	6	-7	61*	66*	?	?
CN1OC[C@@H]2CN(C(=O)C(C)(C)C)[C@H](c3ccc(-c4cccnc4)cc3)C[C@@H]21	nt	-4	-8	nt	nt	nt	nt
CC(C)c1cccc(C(C)C)c1OC(=O)[C@H]1OC(c2ccc(Br)cc2)=C[C@@H]1c1ccc(Br)cc1	8	5	7	1	1	14%	5%
CCOc1ccc(NC(=O)C2CCCN(S(=O)(=O)c3ccc(Br)s3)C2)cc1 (stereo not drawn)	1	nt	nt	nt	0	nt	nt
O=C(CCNC(=O)c1ccc(Cl)cc1)NCCCN1CCOCC1	-10	-3	-1	-18	0	-6%	-5%
COc1ccccc1N1CCN(CCCNC(=O)Nc2ccccc2C)CC1	-26	2	-12	87*	23	-12%	3%
